This passage reports outcome and AC50 results from PubChem BioAssay (EPA / NIEHS).

Some structures have more than one record in an assay (separate samples or runs), and their calls can disagree. Active and inactive are the calls of the source. The calls were made as follows: active = hit-call score of the fitted dose curve at least 0.9, where 1 is the maximum; inactive = score below 0.9.

Assay [1] deals with CCAAT/enhancer-binding protein beta (Homo sapiens) (UniProt P17676). Description: ATG_C_EBP_CIS: Attagene CIS-FACTORIAL HepG2 Assay for human CCAAT/Enhancer Binding Protein (C/EBP) beta (AID 2282927). The settings on record: HepG2 Attagene cis-factorial transcription factor reporter; actives raise or lower the signal. The gist of the method: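 Transiently transfected HepG2 (MRTU library, endogenous TF-driven promoters); 24 h dosing; total RNA → oligo(dT) RT → PCR → 6-FAM primer extension → HpaI digest → CE; fit bidirectionally vs DMSO.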
CCAAT/enhancer-binding protein beta (Homo sapiens), sequence (P17676 whole entry, looked up): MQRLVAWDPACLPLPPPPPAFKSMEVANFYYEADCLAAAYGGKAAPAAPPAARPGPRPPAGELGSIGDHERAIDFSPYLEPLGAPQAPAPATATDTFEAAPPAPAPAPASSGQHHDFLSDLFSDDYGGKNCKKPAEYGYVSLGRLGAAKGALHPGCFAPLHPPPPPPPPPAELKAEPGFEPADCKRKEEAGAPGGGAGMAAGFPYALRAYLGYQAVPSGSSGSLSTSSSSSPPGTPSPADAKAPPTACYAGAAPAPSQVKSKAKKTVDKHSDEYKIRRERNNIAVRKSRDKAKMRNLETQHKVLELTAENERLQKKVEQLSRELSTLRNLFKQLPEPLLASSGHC

Assay [2] in a line: ATG_CMV_CIS: Attagene CIS-FACTORIAL HepG2 Assay for human CMV (Internal Marker) (AID 2282928).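 Also: endpoint acts as a background internal control marker rather than a target.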 Particulars: HepG2 CMV promoter reporter, transcription factor profiling; actives raise or lower the signal. The gist of the method:
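Fluorescence intensity of RT-PCR-derived reporter fragments, resolved by capillary electrophoresis, gives the signal. HepG2 liver cells bearing transfected cis-element reporters were treated 24 h; activity in either direction was fit relative to DMSO-treated controls.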

The nature of assay [3]: ATG_DR4_LXR_CIS: Attagene CIS-FACTORIAL HepG2 Assay for human Liver X Receptor (LXR), DR4 submotif (AID 2282929). Particulars: HepG2 Attagene DR4 cis-reporter, mRNA transcription; actives raise or lower the signal. Summed up:
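HepG2, transient MRTU transfection, cis-element (DR4) promoter; 24 h compound exposure; total RNA → oligo(dT) RT → PCR → 6-FAM primer extension → HpaI cut → CE. Gain/loss vs DMSO, bidirectional fit.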

Assay [4] can be described thus: ATG_AP_1_CIS: Attagene CIS-FACTORIAL HepG2 Assay for human Activator Protein 1 (AP-1) (AID 2282931). The settings on record: HepG2 Attagene cis-factorial AP-1 reporter mRNA; actives raise or lower the signal. The gist of the method: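 Transient MRTU transfection of HepG2 → 24 h chemical treatment → RNA isolation, RT-PCR, 6-FAM labelling, HpaI digest → capillary electrophoresis. Fit: bidirectional, DMSO negative control.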

The nature of assay [5]: ATG_AP_2_CIS: Attagene CIS-FACTORIAL HepG2 Assay for human Activator Protein 2 (AP-2) (AID 2282932). The settings on record: HepG2 AP-2 cis-reporter, Attagene transcription factor profiling; actives raise or lower the signal. Summed up:
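Read-out: fluorescent reporter mRNA via RT-PCR and capillary electrophoresis, 24 h post-dose in transiently transfected HepG2. Endogenous factors drive cis-promoter reporters; gain or loss of signal fitted bidirectionally against DMSO.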

Assay [6] can be described thus: ATG_BRE_CIS: Attagene CIS-FACTORIAL HepG2 Assay for human Bone Morphogenetic Protein (BMP) Response Element (BRE) (AID 2282933). The settings on record: HepG2 BMP response element reporter, Attagene transcription factor profiling; actives raise or lower the signal. Summed up:
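Endogenous transcription factor activity read in transiently transfected HepG2 cells after 24 h chemical exposure. Bidirectional curve fitting against DMSO; readout is reporter transcript level by RT-PCR with capillary electrophoresis of labelled products.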

Assay [7] deals with Retinoic acid receptor alpha (Homo sapiens) (UniProt P10276). Description: ATG_DR5_RAR_CIS: Attagene CIS-FACTORIAL HepG2 Assay for human Retinoic Acid Receptor Alpha (RARE), DR5 submotif (AID 2282934). Particulars: HepG2 Attagene cis-factorial RARE DR5 reporter, mRNA; actives raise or lower the signal. Summed up: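 Read-out: DR5-driven reporter transcript measured by RT-PCR, 6-FAM primer extension, HpaI digest and capillary electrophoresis. Human HepG2 liver cells carry transiently transfected cis-element reporter constructs; dosing lasts 24 h. Gain or loss of signal fitted against DMSO baseline.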
Retinoic acid receptor alpha (Homo sapiens), sequence (P10276 whole entry, looked up): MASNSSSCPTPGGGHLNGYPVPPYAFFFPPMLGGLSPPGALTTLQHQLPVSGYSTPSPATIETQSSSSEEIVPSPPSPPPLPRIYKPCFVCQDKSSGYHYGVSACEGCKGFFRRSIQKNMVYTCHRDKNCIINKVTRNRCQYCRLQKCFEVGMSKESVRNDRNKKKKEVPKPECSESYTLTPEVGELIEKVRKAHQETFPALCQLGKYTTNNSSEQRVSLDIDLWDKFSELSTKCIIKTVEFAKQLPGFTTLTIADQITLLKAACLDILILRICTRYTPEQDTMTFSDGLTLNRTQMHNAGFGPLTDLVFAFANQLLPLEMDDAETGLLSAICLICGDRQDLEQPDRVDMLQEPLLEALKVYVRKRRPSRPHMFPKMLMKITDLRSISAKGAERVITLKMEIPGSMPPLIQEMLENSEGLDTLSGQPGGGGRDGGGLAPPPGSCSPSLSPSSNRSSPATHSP

Assay [8] concerns the target Transcription factor E2F1 (Homo sapiens) (UniProt Q01094). Description: ATG_E2F_CIS: Attagene CIS-FACTORIAL HepG2 Assay for human E2F Transcription Factor 1 (AID 2282935). Particulars: HepG2 Attagene cis-reporter, E2F reporter RNA transcripts; actives raise or lower the signal. Summed up: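 Transient MRTU transfection of HepG2; 24 h compound exposure; RNA → oligo(dT) RT → PCR → FAM label → HpaI cut → CE fluorescence. Gain/loss of signal fit against DMSO.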

A short description of assay [9]: ATG_E_Box_CIS: Attagene CIS-FACTORIAL HepG2 Assay for human Enhancer Box (E-box) (AID 2282936). The settings on record: HepG2 E-box cis-reporter transcription, actives raise or lower the signal. The gist of the method:
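Transiently transfected HepG2, endogenous TF-driven reporters, 24 h dosing. Readout: RT-PCR plus capillary electrophoresis of fluorescent reporter fragments. Gain or loss of signal fitted bidirectionally against DMSO baseline.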

Assay [10] in a line: ATG_M_61_CIS: Attagene CIS-FACTORIAL HepG2 Assay for M61 Transcription Factor (Internal Marker) (AID 2282937). Particulars: HepG2 Attagene CIS-FACTORIAL M61 internal marker reporter; actives raise or lower the signal. The gist of the method:
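Human liver HepG2, transient MRTU transfection (cis promoter elements), 24 h compound. Total RNA → oligo(dT) RT → PCR → FAM label → HpaI → CE. Internal background marker; bidirectional fitting, DMSO = baseline.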

Assay [11] is described as follows: ATG_EGR_CIS: Attagene CIS-FACTORIAL HepG2 Assay for human Early Growth Response 1 (EGR1) (AID 2282938). The settings on record: HepG2 Attagene CIS-FACTORIAL EGR reporter mRNA; actives raise or lower the signal. Summed up:
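Transient transfection of human HepG2 with multiple cis-regulated reporter units, chemical exposure 24 h, total RNA isolated. Reverse transcription, PCR, fluorescent labelling and capillary electrophoresis quantify reporter transcripts; activity fitted bidirectionally against DMSO.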

Assay [12] in a line: ATG_M_19_CIS: Attagene CIS-FACTORIAL HepG2 Assay for M19 Transcription Factor (Internal Marker) (AID 2282939). The settings on record: HepG2 Attagene CIS-FACTORIAL M19 internal marker reporter; actives raise or lower the signal. The gist of the method: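 Internal marker readout, fitted in both directions against DMSO, from HepG2 cells carrying transfected cis-element reporter constructs; RT-PCR and capillary electrophoresis of reporter mRNA after 24 h exposure.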

Assay [13] can be described thus: ATG_ERE_CIS: Attagene CIS-FACTORIAL HepG2 Assay for Estrogen Response Element (ERE) (AID 2282940). Particulars: HepG2 ERE cis-reporter, Attagene RNA transcript; actives raise or lower the signal. Summed up: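 After 24 h compound treatment, RNA from transfected HepG2 cells was reverse-transcribed, reporter cDNA PCR-amplified, FAM-labelled, HpaI-cut and resolved by capillary electrophoresis. ERE-driven cis reporter transcripts reflect endogenous factors; gain or loss scored against DMSO.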

A short description of assay [14]: ATG_Ets_CIS: Attagene CIS-FACTORIAL HepG2 Assay for human Erythroblast Transformation Specific (ETS) (AID 2282941). The settings on record: HepG2 ETS cis-reporter transcription, actives raise or lower the signal. The gist of the method:
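Multiplexed reporter transcript profiling: HepG2, 24 h treatment, total RNA to cDNA, PCR, 6-FAM labelling, HpaI cut, capillary electrophoresis. Gain- or loss-of-signal fitted against DMSO.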

The target in assay [15] is Hepatocyte nuclear factor 3-beta (Homo sapiens) (UniProt Q9Y261). Description: ATG_FoxA2_CIS: Attagene CIS-FACTORIAL HepG2 Assay for human Forkhead box A2 (FOXA2) (AID 2282942). The settings on record: HepG2 cis-reporter transcription factor activity, 24 h; actives raise or lower the signal. The gist of the method:
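Transient MRTU transfection of HepG2 liver cells; 24 h treatment; total RNA → oligo(dT) RT → PCR → FAM primer extension → HpaI cut → CE. Bidirectional fit vs DMSO.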

Assay [16] can be described thus: ATG_FoxO_CIS: Attagene CIS-FACTORIAL HepG2 Assay for human Forkhead box O (FoxO) (AID 2282943). The settings on record: HepG2 Attagene cis-reporter, FoxO element, mRNA; actives raise or lower the signal. Summed up: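 Read-out: fluorescence of 6-FAM-labelled reporter cDNA fragments resolved by capillary electrophoresis. Transiently transfected HepG2 cells were dosed for 24 h; activity fitted in both directions relative to DMSO controls.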

A short description of assay [17]: ATG_GATA_CIS: Attagene CIS-FACTORIAL HepG2 Assay for human GATA Binding Protein (AID 2282944). The settings on record: HepG2 GATA cis-element reporter, Attagene multiplex mRNA; actives raise or lower the signal. Summed up: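 Reporter transcripts from a GATA cis-regulated unit, among multiplexed reporters in transfected HepG2 cells, were measured by RT-PCR with capillary electrophoresis after 24 h dosing. Induction or loss scored relative to DMSO.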

Assay [18] in a line: ATG_GLI_CIS: Attagene CIS-FACTORIAL HepG2 Assay for human Zinc Finger Protein GLI1 (AID 2282945). Particulars: HepG2, Attagene cis-factorial reporter mRNA, GLI element; actives raise or lower the signal. The gist of the method: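 Transiently transfected HepG2 cells report endogenous transcription factor activity via cis-element-driven reporter units. After 24 h compound exposure, reporter mRNA was measured by RT-PCR with capillary electrophoresis; bidirectional fitting against DMSO baseline.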

Assay [19] deals with Aryl hydrocarbon receptor (Homo sapiens) (UniProt P35869). Description: ATG_Ahr_CIS: Attagene CIS-FACTORIAL HepG2 Assay for human Aryl Hydrocarbon Receptor (Ahr) (AID 2282930). The settings on record: HepG2 AhR cis-factorial reporter transcription; actives raise or lower the signal. The gist of the method:
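Read-out: reporter mRNA quantified by RT-PCR with fluorescent primer extension and capillary electrophoresis. Human HepG2 liver cells carried transfected cis-promoter reporter units and were exposed to chemical for 24 h; gain or loss fitted relative to DMSO.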

For assay [20], the target named is Bile acid receptor (Homo sapiens) (UniProt Q96RI1). Kind of assay: ATG_IR1_CIS: Attagene CIS-FACTORIAL HepG2 Assay for human Nuclear Receptor Subfamily 1 Group H Member 4 (NR1H4), IR1 submotif (AID 2282946). Particulars: IR1 reporter transcription, actives raise or lower the signal. Summed up:
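Fluorescence of capillary-separated, HpaI-digested RT-PCR reporter products gave IR1-element mRNA induction in HepG2 cells 24 h after dosing. Endogenous transcription factors drove the cis-regulated reporters; activity was fitted bidirectionally against DMSO.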

Aryl hydrocarbon receptor (Homo sapiens), sequence (P35869 whole entry, looked up): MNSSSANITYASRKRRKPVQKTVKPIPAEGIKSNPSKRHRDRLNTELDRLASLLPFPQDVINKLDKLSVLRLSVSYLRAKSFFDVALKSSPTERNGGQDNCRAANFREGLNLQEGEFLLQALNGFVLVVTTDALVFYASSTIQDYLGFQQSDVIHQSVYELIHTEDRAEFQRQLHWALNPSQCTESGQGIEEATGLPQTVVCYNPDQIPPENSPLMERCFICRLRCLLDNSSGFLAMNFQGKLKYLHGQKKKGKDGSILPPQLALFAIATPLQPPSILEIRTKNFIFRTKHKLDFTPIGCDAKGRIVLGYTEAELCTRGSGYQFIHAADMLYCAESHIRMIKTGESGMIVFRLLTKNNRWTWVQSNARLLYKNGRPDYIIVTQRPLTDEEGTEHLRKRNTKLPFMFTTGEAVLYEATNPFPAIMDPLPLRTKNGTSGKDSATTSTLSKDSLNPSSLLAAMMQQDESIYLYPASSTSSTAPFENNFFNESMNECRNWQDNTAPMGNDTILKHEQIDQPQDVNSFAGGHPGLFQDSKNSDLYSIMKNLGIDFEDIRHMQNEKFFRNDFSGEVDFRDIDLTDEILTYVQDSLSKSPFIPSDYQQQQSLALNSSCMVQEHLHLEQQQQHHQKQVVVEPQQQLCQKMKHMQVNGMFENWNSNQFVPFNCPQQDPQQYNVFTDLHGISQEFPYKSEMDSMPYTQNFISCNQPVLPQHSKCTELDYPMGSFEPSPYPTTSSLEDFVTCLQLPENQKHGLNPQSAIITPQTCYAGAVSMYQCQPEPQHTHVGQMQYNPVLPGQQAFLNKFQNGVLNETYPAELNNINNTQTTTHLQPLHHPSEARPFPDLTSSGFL
Transcription factor E2F1 (Homo sapiens), sequence (Q01094 whole entry, looked up): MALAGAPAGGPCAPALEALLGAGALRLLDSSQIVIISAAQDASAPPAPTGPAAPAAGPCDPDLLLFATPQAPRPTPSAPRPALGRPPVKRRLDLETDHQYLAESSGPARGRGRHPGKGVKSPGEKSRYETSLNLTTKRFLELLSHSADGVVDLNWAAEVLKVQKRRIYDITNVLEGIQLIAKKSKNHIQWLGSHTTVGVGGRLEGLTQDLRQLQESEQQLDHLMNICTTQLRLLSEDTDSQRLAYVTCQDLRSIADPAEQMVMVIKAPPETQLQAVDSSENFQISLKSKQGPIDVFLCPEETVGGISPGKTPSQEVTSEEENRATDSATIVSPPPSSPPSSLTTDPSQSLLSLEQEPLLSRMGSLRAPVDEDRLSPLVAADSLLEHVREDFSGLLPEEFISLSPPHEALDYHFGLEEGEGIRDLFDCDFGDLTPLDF
Bile acid receptor (Homo sapiens), sequence (Q96RI1 whole entry, looked up): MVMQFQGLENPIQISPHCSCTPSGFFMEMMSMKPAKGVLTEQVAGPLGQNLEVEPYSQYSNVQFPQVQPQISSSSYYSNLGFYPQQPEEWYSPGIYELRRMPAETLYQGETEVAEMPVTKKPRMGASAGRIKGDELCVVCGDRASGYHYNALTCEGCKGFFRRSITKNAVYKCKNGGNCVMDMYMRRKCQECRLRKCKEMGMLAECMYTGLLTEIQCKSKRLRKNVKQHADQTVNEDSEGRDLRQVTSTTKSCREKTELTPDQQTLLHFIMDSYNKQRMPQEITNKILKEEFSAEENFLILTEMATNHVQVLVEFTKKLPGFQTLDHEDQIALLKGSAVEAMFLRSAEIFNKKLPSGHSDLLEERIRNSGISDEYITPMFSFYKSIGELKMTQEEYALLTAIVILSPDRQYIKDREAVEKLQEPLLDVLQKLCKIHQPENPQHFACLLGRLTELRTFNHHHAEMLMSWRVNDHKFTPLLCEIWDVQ
Hepatocyte nuclear factor 3-beta (Homo sapiens), sequence (Q9Y261 whole entry, looked up): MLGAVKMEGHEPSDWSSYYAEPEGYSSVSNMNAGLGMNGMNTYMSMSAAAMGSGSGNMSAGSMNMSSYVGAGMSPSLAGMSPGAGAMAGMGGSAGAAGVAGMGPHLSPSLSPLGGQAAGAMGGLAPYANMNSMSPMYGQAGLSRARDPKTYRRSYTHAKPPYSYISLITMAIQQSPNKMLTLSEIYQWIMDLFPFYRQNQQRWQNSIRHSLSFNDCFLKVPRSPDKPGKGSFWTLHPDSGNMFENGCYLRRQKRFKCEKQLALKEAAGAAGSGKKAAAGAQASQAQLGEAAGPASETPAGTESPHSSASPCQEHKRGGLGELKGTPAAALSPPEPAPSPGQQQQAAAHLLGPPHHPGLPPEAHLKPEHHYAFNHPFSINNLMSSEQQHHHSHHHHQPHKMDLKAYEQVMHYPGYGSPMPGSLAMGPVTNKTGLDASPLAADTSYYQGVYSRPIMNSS

As to `COCCO`, the result in [1], in assay [2], in [3], in assay [4], in assay [5] and in [6] was inactive. Also, the compound was called inactive in assay [7], in assay [8], in assay [9], in assay [10], in [11] and in [12]. In addition, the compound was called inactive in assay [13], in [14], in [15], in assay [16], in assay [17] and in [18].

Turning to `CCOC(=O)c1ccc(O)cc1`, the AC50 in [1] is 100 µM (active); in [6], 166 µM (active); in [9] it was 167 µM (active). Besides, the result in assay [1], in assay [2], in assay [3], in assay [19], in assay [4] and in [5] was inactive. Also, the compound was classed as inactive in assay [6], in [7], in assay [8], in assay [9], in assay [10] and in assay [11]. For the same compound, the outcome in assay [12], in [14], in [15], in [16], in assay [17] and in assay [18] was inactive. In assay [20], the result was inactive.

As to `C=CCOC(Cn1ccnc1)c1ccc(Cl)cc1Cl` (stereo unspecified), the AC50 in [1] is 12.4 µM (active); in assay [2], 33 µM (active); in assay [3], 76.1 µM (active); in assay [4] it was 50 µM (active); in assay [6] it was 33.7 µM (active); in assay [11] it was 30.9 µM (active). The compound was classed as inactive in assay [19], in assay [8], in assay [9], in assay [10], in assay [12] and in assay [14]. The outcome in assay [15], in assay [16], in assay [17] and in [18] was inactive.

Usually AC50 stands for the midpoint of the concentration-response curve, whichever way the signal moves.
